Experiment in all cases: DAPPL (digital affinity profiling via proximity ligation, sequencing); 10 mM Tris-HCl pH 7.5, 50 mM NaCl, 1 mM DTT, 4% glycerol, room temperature, 30 min; GST-TFs on glutathione beads, 16-mer random dsDNA library, 0.1% formaldehyde crosslink after washing; high values mean tight binding
Experiment [1] has as its target T1, FEV (Homo sapiens, UniProt Q99581 1-238).
T1 sequence: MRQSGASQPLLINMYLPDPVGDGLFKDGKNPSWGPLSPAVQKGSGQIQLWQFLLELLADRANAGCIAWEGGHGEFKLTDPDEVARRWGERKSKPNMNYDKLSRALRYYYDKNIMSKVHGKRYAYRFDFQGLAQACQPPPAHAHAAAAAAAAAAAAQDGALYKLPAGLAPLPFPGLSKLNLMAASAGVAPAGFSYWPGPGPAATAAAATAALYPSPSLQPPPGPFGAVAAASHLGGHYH
The conditions noted are these: protein: recombinant; tags: N-terminal GST; dsDNA, one strand shown. In a few lines: (§1)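 In yeast, human transcription factors were expressed with a GST fusion, then pulled down on glutathione beads and given DNA barcodes. Pooled with a tag-only sample, they were exposed to 200 nmole of a 16-mer random double-stranded DNA library (Tris/NaCl/DTT/glycerol buffer, room temperature, 30 min), washed, crosslinked with 0.1% formaldehyde, proximity-ligated using BsaI/T4 ligase for 1 h at 37 °C, PCR-amplified and read on an Illumina NextSeq500. Each hexamer's frequency of reads for a factor, divided by the matching frequency for the tag-only sample, gives the binding signal.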

Experiment [2] deals with ETV5 (Homo sapiens, UniProt P41161 1-510). The conditions noted are these: protein: recombinant; tags: N-terminal GST; dsDNA, one strand shown. In a few lines:
as §1

Experiment [3] deals with HSF1 (Homo sapiens, UniProt Q00613 1-529). The note with it: protein: recombinant; tags: N-terminal GST; chain copies: 3; dsDNA, one strand shown. In a few lines: as §1
Experiment [4] concerns the target T2, SPIC (Homo sapiens, UniProt Q8N5J4 1-248).
T2 sequence: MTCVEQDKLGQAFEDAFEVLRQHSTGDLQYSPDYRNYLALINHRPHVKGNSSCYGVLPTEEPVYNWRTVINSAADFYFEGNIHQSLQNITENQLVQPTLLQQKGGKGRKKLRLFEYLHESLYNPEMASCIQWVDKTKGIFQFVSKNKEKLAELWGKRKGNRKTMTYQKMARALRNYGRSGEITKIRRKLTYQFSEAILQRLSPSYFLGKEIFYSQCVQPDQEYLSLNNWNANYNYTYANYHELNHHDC
The note with it: protein: recombinant; tags: N-terminal GST; dsDNA, one strand shown. A digest of the protocol:
as §1

The target in experiment [5] is ELF4 (Homo sapiens, UniProt Q99607 1-663). The conditions noted are these: protein: recombinant; tags: N-terminal GST; dsDNA, one strand shown. A digest of the protocol:
as §1

Experiment [6] concerns the target T3, ELK4 (Homo sapiens, UniProt P28324-2 1-405).
T3 sequence: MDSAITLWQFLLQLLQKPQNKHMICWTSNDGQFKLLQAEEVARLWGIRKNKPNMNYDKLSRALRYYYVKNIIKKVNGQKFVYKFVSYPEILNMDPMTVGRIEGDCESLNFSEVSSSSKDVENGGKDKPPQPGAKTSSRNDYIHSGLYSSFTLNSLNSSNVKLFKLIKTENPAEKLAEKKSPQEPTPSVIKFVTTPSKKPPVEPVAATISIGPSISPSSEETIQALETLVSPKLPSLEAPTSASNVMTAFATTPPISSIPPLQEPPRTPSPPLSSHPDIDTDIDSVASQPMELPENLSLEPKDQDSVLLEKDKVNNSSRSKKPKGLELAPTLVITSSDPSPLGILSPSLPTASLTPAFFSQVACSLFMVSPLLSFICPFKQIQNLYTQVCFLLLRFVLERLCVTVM
The note with it: protein: recombinant; tags: N-terminal GST; dsDNA, one strand shown. In a few lines:
as §1

The target in experiment [7] is T4, ETV2 (Homo sapiens, UniProt O00321 1-342).
T4 sequence: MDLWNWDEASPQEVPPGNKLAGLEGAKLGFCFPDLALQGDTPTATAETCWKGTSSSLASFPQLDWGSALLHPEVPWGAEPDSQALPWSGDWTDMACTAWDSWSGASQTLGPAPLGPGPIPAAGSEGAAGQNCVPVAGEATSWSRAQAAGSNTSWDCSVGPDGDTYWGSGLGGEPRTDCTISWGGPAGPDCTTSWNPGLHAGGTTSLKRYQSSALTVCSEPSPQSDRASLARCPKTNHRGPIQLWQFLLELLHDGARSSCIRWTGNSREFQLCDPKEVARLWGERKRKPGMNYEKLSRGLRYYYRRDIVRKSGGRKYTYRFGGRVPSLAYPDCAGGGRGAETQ
The conditions noted are these: protein: recombinant; tags: N-terminal GST; dsDNA, one strand shown. A digest of the protocol:
as §1

Experiment [8] addresses T5, ELF3 (Homo sapiens, UniProt P78545 1-371).
T5 sequence: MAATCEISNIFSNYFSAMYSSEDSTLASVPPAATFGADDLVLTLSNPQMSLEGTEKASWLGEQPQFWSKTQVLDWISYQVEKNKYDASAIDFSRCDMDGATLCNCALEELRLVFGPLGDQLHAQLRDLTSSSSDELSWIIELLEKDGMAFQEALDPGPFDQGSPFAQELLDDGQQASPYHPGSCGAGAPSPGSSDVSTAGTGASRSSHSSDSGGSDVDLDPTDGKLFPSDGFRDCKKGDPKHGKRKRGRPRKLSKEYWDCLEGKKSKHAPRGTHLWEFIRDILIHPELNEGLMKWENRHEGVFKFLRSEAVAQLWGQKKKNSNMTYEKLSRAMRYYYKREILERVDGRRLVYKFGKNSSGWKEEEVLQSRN
The conditions noted are these: protein: recombinant; tags: N-terminal GST; dsDNA, one strand shown. In a few lines: as §1

In experiment [9] the target is CRX (Homo sapiens, UniProt O43186 1-299). The note with it: protein: recombinant; tags: N-terminal GST; dsDNA, one strand shown. A digest of the protocol: as §1
The target in experiment [10] is ETV1 (Homo sapiens, UniProt P50549 1-477). The conditions noted are these: protein: recombinant; tags: N-terminal GST; dsDNA, one strand shown. A digest of the protocol:
as §1

The target of experiment [11] is T6, ERF (Homo sapiens, UniProt P50548 1-548).
T6 sequence: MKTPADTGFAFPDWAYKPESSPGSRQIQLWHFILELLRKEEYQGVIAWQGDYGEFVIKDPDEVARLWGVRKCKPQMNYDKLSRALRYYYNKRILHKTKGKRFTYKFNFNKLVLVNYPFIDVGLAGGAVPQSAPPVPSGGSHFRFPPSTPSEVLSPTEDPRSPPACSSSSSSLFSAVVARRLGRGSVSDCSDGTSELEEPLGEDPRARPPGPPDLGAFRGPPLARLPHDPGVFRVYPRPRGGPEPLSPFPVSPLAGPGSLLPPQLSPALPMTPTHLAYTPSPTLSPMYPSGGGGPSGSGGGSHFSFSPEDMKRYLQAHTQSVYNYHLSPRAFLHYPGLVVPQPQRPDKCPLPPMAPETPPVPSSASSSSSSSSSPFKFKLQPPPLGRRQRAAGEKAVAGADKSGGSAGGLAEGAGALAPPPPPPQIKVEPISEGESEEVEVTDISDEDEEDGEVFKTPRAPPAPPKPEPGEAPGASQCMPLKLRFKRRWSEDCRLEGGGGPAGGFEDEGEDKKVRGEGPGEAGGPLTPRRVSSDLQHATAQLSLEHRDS
The note with it: protein: recombinant; tags: N-terminal GST; dsDNA, one strand shown. A digest of the protocol:
as §1

Experiment [12] concerns the target T7, ETV3L (Homo sapiens, UniProt Q6ZN32 1-361).
T7 sequence: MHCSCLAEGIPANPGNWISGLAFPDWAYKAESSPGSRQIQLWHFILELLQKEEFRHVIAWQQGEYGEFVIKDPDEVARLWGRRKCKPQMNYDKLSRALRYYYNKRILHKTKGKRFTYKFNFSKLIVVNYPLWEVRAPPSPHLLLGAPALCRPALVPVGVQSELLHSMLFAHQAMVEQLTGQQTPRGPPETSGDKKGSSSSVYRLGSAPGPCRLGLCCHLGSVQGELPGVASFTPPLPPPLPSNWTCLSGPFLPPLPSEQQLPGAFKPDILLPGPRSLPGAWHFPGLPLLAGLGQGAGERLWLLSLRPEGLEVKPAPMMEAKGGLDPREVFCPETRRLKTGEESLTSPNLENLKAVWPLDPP
The note with it: protein: recombinant; tags: N-terminal GST; dsDNA, one strand shown. A digest of the protocol: as §1

For experiment [13], the target named is T8, ETS2 (Homo sapiens, UniProt P15036 1-469).
T8 sequence: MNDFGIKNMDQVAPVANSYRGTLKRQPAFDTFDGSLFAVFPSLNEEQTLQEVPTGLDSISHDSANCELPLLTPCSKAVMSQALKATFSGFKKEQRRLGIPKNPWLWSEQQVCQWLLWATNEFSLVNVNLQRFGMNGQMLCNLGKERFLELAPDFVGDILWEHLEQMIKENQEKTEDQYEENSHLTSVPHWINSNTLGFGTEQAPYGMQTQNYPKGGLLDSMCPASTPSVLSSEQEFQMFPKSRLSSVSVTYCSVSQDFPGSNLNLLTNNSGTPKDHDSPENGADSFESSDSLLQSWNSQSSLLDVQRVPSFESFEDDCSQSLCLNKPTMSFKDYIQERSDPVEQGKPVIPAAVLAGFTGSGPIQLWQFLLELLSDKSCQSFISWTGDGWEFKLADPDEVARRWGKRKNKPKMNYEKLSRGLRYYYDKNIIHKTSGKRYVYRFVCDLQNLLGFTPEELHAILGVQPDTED
The conditions noted are these: protein: recombinant; tags: N-terminal GST; dsDNA, one strand shown. A digest of the protocol: as §1

Experiment [14] addresses T9, SPDEF (Homo sapiens, UniProt O95238 1-335).
T9 sequence: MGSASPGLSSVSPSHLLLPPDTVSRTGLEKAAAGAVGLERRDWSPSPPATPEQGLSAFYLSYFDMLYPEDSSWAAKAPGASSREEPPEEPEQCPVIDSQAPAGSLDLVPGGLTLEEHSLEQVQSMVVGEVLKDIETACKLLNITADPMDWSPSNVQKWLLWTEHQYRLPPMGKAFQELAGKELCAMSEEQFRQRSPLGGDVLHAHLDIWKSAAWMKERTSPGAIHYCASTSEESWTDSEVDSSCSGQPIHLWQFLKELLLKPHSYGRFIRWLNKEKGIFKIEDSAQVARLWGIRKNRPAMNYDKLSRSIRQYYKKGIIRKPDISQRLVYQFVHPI
The note with it: protein: recombinant; tags: N-terminal GST; dsDNA, one strand shown. A digest of the protocol: as §1

The target of experiment [15] is T10, ETV7 (Homo sapiens, UniProt Q9Y603 1-341).
T10 sequence: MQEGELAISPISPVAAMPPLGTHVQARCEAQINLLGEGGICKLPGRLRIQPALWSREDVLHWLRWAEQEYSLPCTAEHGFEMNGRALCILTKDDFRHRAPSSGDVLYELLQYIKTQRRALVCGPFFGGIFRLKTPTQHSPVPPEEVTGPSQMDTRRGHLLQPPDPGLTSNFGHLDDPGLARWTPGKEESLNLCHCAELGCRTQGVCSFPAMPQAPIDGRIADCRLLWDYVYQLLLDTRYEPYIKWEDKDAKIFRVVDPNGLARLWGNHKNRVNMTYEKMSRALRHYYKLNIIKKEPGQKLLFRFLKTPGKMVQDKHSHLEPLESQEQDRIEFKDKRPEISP
The conditions noted are these: protein: recombinant; tags: N-terminal GST; dsDNA, one strand shown. A digest of the protocol: as §1

Experiment [16] has as its target T11, ELF5 (Homo sapiens, UniProt Q9UKW6-2 1-255).
T11 sequence: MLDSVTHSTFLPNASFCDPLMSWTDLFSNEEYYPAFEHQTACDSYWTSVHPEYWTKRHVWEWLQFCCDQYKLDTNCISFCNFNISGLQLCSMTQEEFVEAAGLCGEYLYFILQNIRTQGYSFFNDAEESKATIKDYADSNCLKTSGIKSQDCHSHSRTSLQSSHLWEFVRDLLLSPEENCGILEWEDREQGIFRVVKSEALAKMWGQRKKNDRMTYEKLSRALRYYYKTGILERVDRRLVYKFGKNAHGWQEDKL
The note with it: protein: recombinant; tags: N-terminal GST; dsDNA, one strand shown. A digest of the protocol:
as §1

Experiment [17] addresses T12, ETV3 (Homo sapiens, UniProt P41162-2 1-143).
T12 sequence: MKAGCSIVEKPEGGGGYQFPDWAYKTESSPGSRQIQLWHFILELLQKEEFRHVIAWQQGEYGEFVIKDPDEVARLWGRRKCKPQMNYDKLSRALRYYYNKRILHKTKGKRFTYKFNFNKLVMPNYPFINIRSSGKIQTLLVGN
The note with it: protein: recombinant; tags: N-terminal GST; dsDNA, one strand shown. A digest of the protocol:
as §1

Experiment [18] deals with ETV6 (Homo sapiens, UniProt P41212 1-452). The note with it: protein: recombinant; tags: N-terminal GST; dsDNA, one strand shown. A digest of the protocol: as §1
Chain of ETV6 (P41212 whole entry): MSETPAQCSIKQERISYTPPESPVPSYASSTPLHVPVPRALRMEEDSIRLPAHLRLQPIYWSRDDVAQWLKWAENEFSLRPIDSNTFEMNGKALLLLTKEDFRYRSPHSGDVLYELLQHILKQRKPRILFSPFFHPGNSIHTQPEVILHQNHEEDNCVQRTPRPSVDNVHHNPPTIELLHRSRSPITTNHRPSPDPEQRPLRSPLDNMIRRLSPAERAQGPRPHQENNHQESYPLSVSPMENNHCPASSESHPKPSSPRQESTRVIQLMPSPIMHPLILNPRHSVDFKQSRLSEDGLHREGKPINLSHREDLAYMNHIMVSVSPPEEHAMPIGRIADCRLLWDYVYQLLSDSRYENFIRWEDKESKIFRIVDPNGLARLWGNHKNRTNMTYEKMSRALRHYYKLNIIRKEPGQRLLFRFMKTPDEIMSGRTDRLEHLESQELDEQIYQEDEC

Chain of ETV1 (P50549 whole entry): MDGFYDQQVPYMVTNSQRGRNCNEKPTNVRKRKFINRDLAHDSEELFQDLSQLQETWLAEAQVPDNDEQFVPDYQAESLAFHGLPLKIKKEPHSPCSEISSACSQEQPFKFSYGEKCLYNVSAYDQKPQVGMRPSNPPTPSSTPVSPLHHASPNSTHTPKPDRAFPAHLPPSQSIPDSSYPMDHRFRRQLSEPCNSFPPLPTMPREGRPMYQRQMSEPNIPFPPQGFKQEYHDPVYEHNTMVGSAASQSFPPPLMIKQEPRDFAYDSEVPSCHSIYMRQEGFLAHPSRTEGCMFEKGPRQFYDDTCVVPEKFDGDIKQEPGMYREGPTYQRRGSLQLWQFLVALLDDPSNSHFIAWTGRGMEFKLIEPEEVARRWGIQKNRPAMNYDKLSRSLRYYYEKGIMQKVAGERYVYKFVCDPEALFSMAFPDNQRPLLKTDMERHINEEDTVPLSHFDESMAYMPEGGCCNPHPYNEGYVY
Chain of CRX (O43186 whole entry): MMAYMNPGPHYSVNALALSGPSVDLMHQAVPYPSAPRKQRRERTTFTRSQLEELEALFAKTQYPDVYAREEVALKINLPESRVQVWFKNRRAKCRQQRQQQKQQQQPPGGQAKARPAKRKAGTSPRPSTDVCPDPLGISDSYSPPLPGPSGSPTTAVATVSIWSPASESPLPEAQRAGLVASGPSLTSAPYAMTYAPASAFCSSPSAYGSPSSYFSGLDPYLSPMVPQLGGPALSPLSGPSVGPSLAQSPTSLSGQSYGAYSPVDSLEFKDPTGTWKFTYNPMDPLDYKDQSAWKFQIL
Chain of HSF1 (Q00613 whole entry): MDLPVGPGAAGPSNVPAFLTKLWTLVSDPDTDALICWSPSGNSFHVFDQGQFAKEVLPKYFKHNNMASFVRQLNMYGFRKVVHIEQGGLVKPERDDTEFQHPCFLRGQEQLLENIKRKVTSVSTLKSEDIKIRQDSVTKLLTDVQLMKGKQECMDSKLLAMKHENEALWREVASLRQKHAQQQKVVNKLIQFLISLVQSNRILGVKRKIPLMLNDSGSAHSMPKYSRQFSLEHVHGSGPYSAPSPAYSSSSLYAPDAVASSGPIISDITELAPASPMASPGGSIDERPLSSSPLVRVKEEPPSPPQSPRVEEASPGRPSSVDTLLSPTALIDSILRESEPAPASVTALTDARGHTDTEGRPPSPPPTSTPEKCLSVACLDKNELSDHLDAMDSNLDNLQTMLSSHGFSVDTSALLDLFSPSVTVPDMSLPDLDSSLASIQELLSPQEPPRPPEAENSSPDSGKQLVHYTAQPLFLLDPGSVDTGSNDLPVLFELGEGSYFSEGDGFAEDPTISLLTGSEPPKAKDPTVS
Chain of ETV5 (P41161 whole entry): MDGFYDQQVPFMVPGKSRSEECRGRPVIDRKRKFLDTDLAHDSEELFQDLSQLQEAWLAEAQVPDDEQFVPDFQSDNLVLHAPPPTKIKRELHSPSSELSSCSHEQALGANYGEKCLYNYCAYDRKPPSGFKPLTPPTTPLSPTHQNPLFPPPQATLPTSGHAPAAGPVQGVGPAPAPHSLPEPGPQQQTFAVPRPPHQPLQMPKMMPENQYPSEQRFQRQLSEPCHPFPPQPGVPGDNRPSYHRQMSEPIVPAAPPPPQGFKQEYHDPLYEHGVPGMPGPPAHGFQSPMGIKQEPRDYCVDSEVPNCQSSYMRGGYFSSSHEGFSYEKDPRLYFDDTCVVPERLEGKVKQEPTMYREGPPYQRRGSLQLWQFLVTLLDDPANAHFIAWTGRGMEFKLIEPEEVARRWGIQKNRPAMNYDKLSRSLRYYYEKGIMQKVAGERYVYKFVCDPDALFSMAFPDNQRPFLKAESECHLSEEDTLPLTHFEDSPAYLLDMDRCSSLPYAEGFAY
Chain of ELF4 (Q99607 whole entry): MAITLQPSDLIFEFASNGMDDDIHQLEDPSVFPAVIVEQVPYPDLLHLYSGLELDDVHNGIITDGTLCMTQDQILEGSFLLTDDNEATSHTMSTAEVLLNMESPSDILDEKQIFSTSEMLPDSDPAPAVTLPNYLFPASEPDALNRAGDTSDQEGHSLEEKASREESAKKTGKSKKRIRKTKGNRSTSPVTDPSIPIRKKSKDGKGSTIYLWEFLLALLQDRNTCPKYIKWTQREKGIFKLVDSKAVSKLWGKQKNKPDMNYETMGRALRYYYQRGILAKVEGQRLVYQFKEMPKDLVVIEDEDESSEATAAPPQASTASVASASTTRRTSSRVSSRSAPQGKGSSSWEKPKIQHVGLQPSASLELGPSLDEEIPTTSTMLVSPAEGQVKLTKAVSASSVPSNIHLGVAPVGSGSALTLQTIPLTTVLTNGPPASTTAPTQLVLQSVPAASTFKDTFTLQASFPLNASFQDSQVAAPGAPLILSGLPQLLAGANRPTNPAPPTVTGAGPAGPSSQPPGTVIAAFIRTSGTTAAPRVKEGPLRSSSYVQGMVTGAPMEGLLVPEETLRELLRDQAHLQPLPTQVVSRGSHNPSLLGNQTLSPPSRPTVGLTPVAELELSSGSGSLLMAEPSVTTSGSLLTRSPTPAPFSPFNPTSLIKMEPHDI

TTAGCA: the binding signal was 1.23 fold enrichment (6-mer frequency, TF over GST control) in [1]; 1.15 fold enrichment (6-mer frequency, TF over GST control) in experiment [2]; 1.7 fold enrichment (6-mer frequency, TF over GST control) in [3]; 1.22 fold enrichment (6-mer frequency, TF over GST control) in experiment [4]; 1.33 fold enrichment (6-mer frequency, TF over GST control) in experiment [5]; 1.33 fold enrichment (6-mer frequency, TF over GST control) in [6]. The binding signal in experiment [7] was 1.27 fold enrichment (6-mer frequency, TF over GST control); in [8] it was 1.3 fold enrichment (6-mer frequency, TF over GST control); in experiment [9] it was 2.38 fold enrichment (6-mer frequency, TF over GST control); in experiment [10] it was 1.32 fold enrichment (6-mer frequency, TF over GST control); in experiment [11] it was 1.29 fold enrichment (6-mer frequency, TF over GST control); in experiment [12] it was 1.26 fold enrichment (6-mer frequency, TF over GST control). For the same sequence, the binding signal is 1.16 fold enrichment (6-mer frequency, TF over GST control) in [13]; 1.23 fold enrichment (6-mer frequency, TF over GST control) in [14]; 1.19 fold enrichment (6-mer frequency, TF over GST control) in experiment [15]; 1.15 fold enrichment (6-mer frequency, TF over GST control) in experiment [16]; 1.19 fold enrichment (6-mer frequency, TF over GST control) in experiment [17]; 1.25 fold enrichment (6-mer frequency, TF over GST control) in experiment [18].

These data come from paper PMC7862700, “An all-to-all approach to the identification of sequence-specific readers for epigenetic DNA modifications on cytosine”.
